# Screen size: about 640,000 compounds; about 9,300 (1.5%) were called active. Cut-off read from the data, not from the text of the source: active = inhibition above about 32%; inactive = the rest. Shown is part of a subset that was picked to be rich in actives.
# Assay: TEAD-YAP interaction inhibition, primary screen, TEAD-YAP interaction inhibitor project, luminescence, HEK-TIYL cells (AID 1259422);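 note: 0% = median of test compound wells and 100% = reference inhibitor wells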
# Details: TEAD-Gal4/YAP UAS-luciferase luminescence, at 9.12 µM, hits give high values
row,SMILES,inhibition
1,c1ccc(CNc2nc3ccccc3n2CCOc2ccccc2)cc1,-21.7% (inactive)
2,O=C(Nc1ccc(-c2nc3cc(Cl)ccc3o2)cc1)c1ccc(-c2ccc(Cl)cc2)o1,-100% (inactive)
3,S=C(S)NCCc1c[nH]c2ccccc12,10.8% (inactive)
4,CCCCN(C)Cc1c(O)c(Cl)cc2c(C)cc(=O)oc12,6.72% (inactive)
5,Cc1ccc2nc(-c3ccc(Br)cc3)cn2c1,75.2% (active)
6,COC(=O)C1=CN(Cc2ccc(F)cc2)C=C(C(=O)OC)C1c1ccc(C)s1,3.1% (inactive)
7,COC(=O)CNc1nc(Cl)nc(Nc2ccc(I)cc2C)n1,-1.03% (inactive)
8,O=C(O)CCCCCN1C(=O)/C(=C/c2ccc3c(c2)OCO3)SC1=S,43.9% (active)
9,CCN(CC)C(=O)c1sc(NC(=O)c2c(-c3ccccc3)noc2C)c(C(=O)OC(C)C)c1C,2.03% (inactive)
10,COc1ccc2nc(NC(=O)CN3C(=S)NC(C)(C)CC3C)sc2c1 (stereo unspecified),3.44% (inactive)
11,O=C(N/N=C/c1ccc([N+](=O)[O-])o1)c1cc(Cl)ccc1O,2.15% (inactive)
12,CCOC(=O)C1(CO)NC(c2ccc(O)cc2)C2C(=O)N(C)C(=O)C21 (stereo unspecified),-8.15% (inactive)
13,CCN(CC)CCCNC(=O)c1ccc(Cn2c(=S)[nH]c3cc4c(cc3c2=O)OCO4)cc1,-11.4% (inactive)
14,COC(=O)c1ccc(Nc2ncnc3nc[nH]c23)cc1,12.4% (inactive)
15,Cc1ccc(C(=O)N/N=C\c2ccc(-c3cccc(C(=O)O)c3)o2)cn1,-9% (inactive)
16,CCOc1ccc(C(C)NC(=O)Cc2ccccc2)cc1 (stereo unspecified),13.1% (inactive)
17,CCOCCCNC(=O)C1CCC(=O)N1C1CCCCC1 (stereo unspecified),-0.7% (inactive)
18,c1ccc(Oc2ccc(-c3cnn4c(NCCCN5CCOCC5)ccnc34)cc2)cc1,42% (active)
19,CCCCN(CC)CCNC(=O)CCNC(=O)Cn1cnc2sc3c(c2c1=O)CCCC3,-4.71% (inactive)
20,Cc1cc(NC(=O)Cc2nn(C)c(=O)c3ccccc23)ccc1Br,4.56% (inactive)
21,CCOc1ccc2nc(NC(=O)C3CC3)sc2c1,-49.8% (inactive)
22,Cc1sc2ncn(CC(=O)NCCCC(=O)NCCC3=CCCCC3)c(=O)c2c1C,6.71% (inactive)
23,Cc1ccnc(NC(c2ccc(O)cc2)c2ccc3ccc(C)nc3c2O)c1 (stereo unspecified),-16.1% (inactive)
24,Cc1ccc(C(=O)C[n+]2cc(-c3ccccc3)n3c2CCCCC3)cc1,38.8% (active)
25,O=C(c1ccc2nc3ccc(Cl)cc3c(=O)n2c1)N1CCN(c2ccccc2)CC1,5.05% (inactive)
26,CSc1sc(SC)c(CO)c1CO,-4.01% (inactive)

# From PubChem BioAssay AID1259422 (The Scripps Research Institute Molecular Screening Center, 2018)
